PKA-R2B act = activators of PKA-R2B holoenzyme, primary screen, biochemical, fluorescence polarization, Cy5-IP20, human. cAMP-dependent protein kinase catalytic subunit beta (Homo sapiens) + cAMP-dependent …. PKA-R2B holoenzyme dissociation; R2B truncated from residue 108, S112A mutant; 0% DMSO only, 100% 113 µM cGMP. activation, % at 11.4 µM. 340,000 compounds, 0.079% hits;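 active means activation above a cutoff set at the mean over all compounds plus 3 SD, cut at about 18% in these data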;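 further: higher means more holoenzyme dissociation and a rise in polarization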
Target sequence (P31323 whole entry, looked up, other chains not shown, the tested form may be a part): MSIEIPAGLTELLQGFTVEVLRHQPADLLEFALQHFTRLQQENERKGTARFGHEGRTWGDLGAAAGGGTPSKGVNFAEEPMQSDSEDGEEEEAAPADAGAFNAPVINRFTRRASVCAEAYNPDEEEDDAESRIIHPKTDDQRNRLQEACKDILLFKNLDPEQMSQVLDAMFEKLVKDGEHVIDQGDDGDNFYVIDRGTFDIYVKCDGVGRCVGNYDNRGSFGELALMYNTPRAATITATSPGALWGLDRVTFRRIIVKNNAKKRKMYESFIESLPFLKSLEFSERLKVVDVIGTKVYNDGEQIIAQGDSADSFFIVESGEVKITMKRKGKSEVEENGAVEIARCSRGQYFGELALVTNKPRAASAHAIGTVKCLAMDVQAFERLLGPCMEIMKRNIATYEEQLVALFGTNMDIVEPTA
ANO1 block = TMEM16A chloride channel inhibitors, primary screen, cell-based, HTS | Anoctamin-1 (Mus musculus), Q8BHY3 | HEK293 TMEM16A/YFP iodide influx fluorescence, ionomycin | normalized B-score (activity score, 25-100; higher = stronger inhibition) at 10 µM | 310,000 compounds, 1.2% hits | AID 588511, 2011;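 active means ratio plate-corrected score three or more library SD toward inhibition, starting fluorescence score within five deviations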;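 further: score derived from kinetic fluorescence span divided by baseline fluorescence per well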
PKA-R1A activ = activators of PKA-R1A holoenzyme, primary screen, biochemical, fluorescence polarization, Cy5-IP20, bovine R1A, mouse PKAc; PKA-R1A dissociation; scaled: DMSO 0%, 113 µM cGMP 100%; cAMP-dependent protein kinase type I-alpha regulatory subunit (Bos taurus) + …; 340,000 compounds, 0.083% hits; activation, % at 11.4 µM;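 active means percent activation above the mean of all tested compounds plus 3 SD, cut at about 19% in these data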;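 further: higher means more PKAc released from R1A so a rise in polarization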
CHT inh = inhibitors of human choline transporter CHT. CHT-expressing cells, membrane potential dye, choline response; active compounds read low. B-score at 10 µM. 310,000 compounds, 0.86% hits. AID 488975, 2010;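 active means B-score over 3 SD under the library average, and starting fluorescence ratio not unusually high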;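 further: choline stimulus applied at its EC90 after an EC20 pre-addition; B-score computed on integrated fluorescence ratio after choline addition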
TMEM16A act = TMEM16A chloride channel activators or potentiators, primary screen, cell-based, HTS; B-score at 10 µM; 340,000 compounds, 0.3% hits; HEK293 TMEM16A/YFP-H148Q/I152L, iodide quench fluorescence; active compounds read low;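 active means fluorescence-ratio B-score plate-corrected deviation score at least 3 library SD below zero, with starting fluorescence score within 5 deviations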;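 further: channel opened by trigger with iodide after compound preincubation; score built on the fluorescence ratio of max minus min over baseline; more negative score means more quench and so TMEM16A activation or potentiation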
CHT allo act = CHT positive allosteric modulators, primary screen, cell-based, membrane potential dye, choline EC20. High affinity choline transporter 1 (Homo sapiens), Q9GZV3. CHT-expressing cells; active compounds read high; LV-AA mutant CHT in HEK293 cells. B-score at 10 µM. 310,000 compounds, 0.49% hits. AID 488977, 2010;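 active means initial fluorescence not abnormally high and integrated response B-score, plate-corrected, over 3 SD above library mean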
CHT activ conf = CHT activators, confirmation, cell-based, membrane potential dye, duplicate | 2,500 compounds, 91% hits | CHT-expressing cells, membrane potential dye fluorescence (FDSS); % of choline EC20–EC90 response window; HEK293 expressing CHT LV-AA mutant; choline added at its EC20 | activation, % at 10 µM | AID 504833, 2011 | shares compounds with CHT allo act;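 active means primary screen active, with duplicate mean activation above negative control mean plus 3 SD, cut at about 11% in these data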
HEK293 MP dye = membrane potential response in parental HEK293 cells, counter-screen for CHT activator project, cell-based, membrane potential dye; shares compounds with CHT allo act; membrane potential dye fluorescence (FDSS); measured after EC20 choline addition; ratio readout change at 10 µM, hits read low; 2,500 compounds, 62% hits; AID 623908, 2012;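 active means duplicate-averaged ratio beyond 3 SD from buffer wells, up or down, though filed actives are nearly all decreases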
Numbers stand for hits; – = inactive; · = no result shown. The list is not random: actives were taken first. Their share in the collection is about 2.5%.

SMILES	PKA-R2B act	ANO1 block	PKA-R1A activ	CHT inh	TMEM16A act	CHT allo act	CHT activ conf	HEK293 MP dye
O=C1CN(C(=O)c2ccccc2[N+](=O)[O-])C(c2ccccc2)c2cc(Br)ccc2N1 (configuration not stated)	–	–	–	–	–	6.7	24	–
CC(C)CCOC(=O)/C(=C/c1ccco1)NC(=O)/C=C/c1ccccc1	–	–	–	–	–	8.4	16	–
CSc1ccc(-c2sc(Nc3ccccc3)n[n+]2-c2ccc(F)cc2)cc1	–	–	–	–	–	–	·	·
CC(C)OC(=O)c1ccc(COC(=O)c2cccc(-c3nnc(-c4ccccc4)o3)c2)cc1	–	–	–	–	–	–	·	·
CCCCNS(=O)(=O)c1cc2c3c(c1)CCN3C(=O)CC2	–	–	–	–	–	–	·	·
O=C(Nc1cccc(C2=NCCN2)c1)Nc1cccc(C2=NCCN2)c1	–	–	–	–	–	–	·	·
CCCCS(=O)(=O)N1CCCC(C(=O)NCCc2ccccc2)C1 (configuration not stated)	–	–	–	–	–	–	·	·
Nc1nc(Nc2ccccc2)nc2ccccc12	–	–	–	–	–	–	37	-66
O=C(Cn1c(-c2ccccc2)c[n+]2ccsc12)c1ccc([N+](=O)[O-])cc1	–	–	–	–	–	8.6	66	-61
COc1ccc(-c2nc3cccc(C)n3c2NCC2CCCO2)cc1O (configuration not stated)	–	–	–	–	–	–	54	-57
COc1cc(OC)c2c(-c3ccccc3)cc(=O)oc2c1C(CCN1CCOCC1)c1ccc2c(c1)OCO2 (configuration not stated)	–	·	–	·	·	·	·	·
NCCCCCC(=O)Nc1ccncc1	–	–	–	–	–	–	17.8	-35
Cc1cc(=O)n2c3ccccc3n(CC(O)CN3CCCCC3)c2c1C#N (configuration not stated)	–	–	–	–	–	7.3	27	-44
C#CCOCCOCCOCCNc1nc(N2CCN(C(=O)CCCCCCCCCCNC(=O)[C@H](CO)n3cc(CCCSC)nn3)CC2)nc(N2CCN(C(=O)CCCCCCCCCCNC(=O)[C@H](CCCCN)n3cc(CCO)nn3)CC2)n1	–	·	–	·	–	·	·	·
CCNc1c(NC(C)=O)c(=O)oc2ccccc12	–	–	–	–	–	–	–	–
COc1ccc(-c2noc(CSc3nc4ccccc4c(=O)n3-c3ccccc3)n2)cc1OC	–	–	–	–	–	–	13.9	–
O=C(CCC1CCCCC1)NCCN1C2=NC[C@@H](Cc3ccccc3)N2C[C@H]1Cc1ccc(O)cc1	–	–	–	–	–	13.4	37.1	–
COc1cccc(CN2CCC(N(CCc3ccccc3)Cc3ccccc3)CC2)c1OC	–	–	–	–	–	10	34	–
O=C(COC(=O)Cc1cccc(C(F)(F)F)c1)NC(=O)NC1CCCC1	–	·	–	·	–	·	·	·
Cn1c(=O)c2c3c(sc2n2cnnc12)CCC3	–	25	–	–	–	–	30	-39
CC(C)c1ccccc1NC(=O)Cn1c(-c2ccccc2Cl)nc2ccccc21	–	–	–	–	–	–	22	–
CC1(C)c2ccccc2-c2nc3ccccc3cc2C1N1CCOCC1 (configuration not stated)	–	·	–	·	–	·	·	·
COc1ccc(-n2nc(C(=O)NCC(=O)NCCCN3CC(C)CC(C)C3)c3ccccc3c2=O)cc1Cl (configuration not stated)	–	–	–	–	–	7.7	43	-47
Cc1cc(NCCCN2CCOCC2)n2c(nc3ccccc32)c1C#N	–	–	–	–	–	6.35	55.4	-91
COCCNc1ccnc2c(Cl)cccc12	–	–	–	–	–	6.3	56.6	-61.3
SMILES	PKA-R2B act	ANO1 block	PKA-R1A activ	CHT inh	TMEM16A act	CHT allo act	CHT activ conf	HEK293 MP dye
C=CC[n+]1c(-c2ccc(Cl)cc2Cl)csc1Nc1c(C)n(C)n(-c2ccccc2)c1=O	–	–	–	–	–	8.4	–	–
COc1ccccc1C(=O)N1C(CC(=O)Nc2cc(Cl)ccc2C)C(=O)NC2CCCCC21 (configuration not stated)	–	–	–	–	–	–	24.5	–
Cc1sc2cc(-c3cccc([N+](=O)[O-])c3)c(-c3cccc([N+](=O)[O-])c3)c[n+]2c1C	–	–	–	–	–	8.4	56	-88
O=c1c2c3c(sc2n2cnnc2n1CCc1ccccc1)CCCC3	–	–	–	–	–	–	·	·
Cc1ccc(N(CC(=O)NC2CCCC2)C(=O)CNC(=O)c2cccs2)cc1C	–	–	–	–	–	–	·	·
Cc1cc(C)n2nc(C(=O)N/N=C/c3ccco3)nc2n1	–	–	–	–	–	7	59	-60
O=C(Nc1ccc(Cl)c(S(=O)(=O)N2CCCCC2)c1)c1ccncc1	–	·	–	·	–	·	·	·
CCOC(=O)c1cc(-c2ccccc2)nc2c1c(C)nn2-c1ccccn1	–	–	–	–	–	8.6	–	–
Cc1ccc(NC(=O)NC(=O)CN2CCCC2c2ccc3c(c2)OCCO3)cc1C (configuration not stated)	–	·	–	·	–	·	·	·
COc1ccc(C(C)=O)cc1CN(c1ccccc1OC)S(=O)(=O)c1cccs1	–	–	–	–	–	–	·	·
c1ccc(CN(Cc2ccco2)C(c2ccncc2)c2nnnn2C2CCCC2)cc1 (configuration not stated)	–	–	–	–	–	–	·	·
COc1ccccc1C(=O)N/C(=C\c1cn(S(=O)(=O)N(C)C)c2ccccc12)C(=O)NCCN1CCOCC1	–	–	–	–	–	–	·	·
COC1=C(Nc2ccccc2OC)C(=O)c2ccccc2C1=O	·	–	·	–	–	8.74	36.7	-41.4
COc1ccc(-c2cn3cccnc3n2)cc1F	–	–	–	–	–	–	15.0	-32.9
Nc1ccc(N2CCCCC2)cc1N1CCCCC1	–	–	–	–	–	7.9	49	-32
FC(F)(F)c1nnc(Nc2ccc(Cl)cc2)s1	·	–	·	–	–	–	·	·
COc1ccc(NC(=O)NCCc2cccc(Cl)c2)cc1OC	–	–	–	–	–	–	·	·
Cc1cc(C)cc(C(=O)NC(CC(N)=O)c2ccc(NCC3CC3)c([N+](=O)[O-])c2)c1 (configuration not stated)	–	–	–	–	–	–	·	·
O=C(c1cc(-c2cccc(Cl)c2)nc2ccccc12)N1CCN(c2ccccn2)CC1	–	–	–	–	–	–	·	·
CN(C)Cc1cc(C(C)(C)c2cc(CN(C)C)c(O)c(CN(C)C)c2)cc(CN(C)C)c1O	–	–	–	–	–	8.32	51.9	-57.7
